Data on 93 compounds can be found in PubChem BioAssay AID463173 (ICCB-Longwood Screening Facility, Harvard Medical School, 2010).

Hit rate of the full screen: of about 52,000 compounds, about 1,700 (3.3%) were called active. Cut-off read from the data, not from the text of the source: active = survival mostly below about 52% (no sharp cut-off); inactive = mostly above about 56%. Shown is part of a subset that was picked to be rich in actives.

The assay has as its system Wild type. Description: S. aureus survival, RN4220 and DeltatarO strains – OD600, teichoic acid synthesis inhibitors, primary screen (AID 463173). The conditions noted are these: S. aureus RN4220 wild type/DeltatarO growth, OD600, 18 h, stronger effect = lower value, screened at 18.75 µg/mL (by protocol).
Consider `COc1ccc(-c2c3c(=O)n(C)c(=O)n(C)c3c3n2-c2ccccc2NC3c2ccco2)cc1` (stereo not drawn), for which the survival was 57% (inactive). The figure for `COC(=O)CSc1n[nH]c(CNc2cccc(C)c2)n1` is 108% (inactive); for `COc1ccc(CNC(=O)c2cc(-c3ccc(C)c(C)c3)n[nH]2)cc1` it is 67% (inactive); for `Cc1ccc(C)c(NC(=O)Nc2cccc(-c3cn4cccnc4n3)c2)c1` it is 71% (inactive). Take `Cc1nn(C)c2c1c(-c1ccccc1)cc(=O)n2Cc1c(F)cccc1Cl`: the survival was -6% (active). The same measure for `Cc1ccc(-c2nc(C)c(CCNC(=O)C(=O)Nc3ccc(C)c(Cl)c3)s2)cc1`: 76% (inactive).

Turning to `COc1ccc(NC(=O)c2cc3c(s2)-c2c(C)cccc2OC3)c(OC)c1`, the survival was 78% (inactive). The same measure for `CCc1nn2c(=O)cc(COC(=O)C3CCCCC3)nc2s1`: 72% (inactive). The same measure for `Cn1c(=O)n(C)c2cc(N3CCOCC3)c(NS(=O)(=O)c3ccc(Br)cc3)cc21`: 82% (inactive); for `CCN(Cc1ccccc1)Cc1c(O)ccc2c(=O)c(-c3ccccc3Cl)coc12`: 73% (inactive). With `CCOC(=O)c1cc2occc2n1C(C)C(=O)OCC` (stereo not drawn), the survival is 95% (inactive). As to `COc1ccccc1C(=O)NCCn1cc(SCc2ccc(C)cc2)c2ccccc21`, the survival was 3% (active). The same measure for `Cn1cc(-c2cc3n(n2)CCC(=O)N3CCCC(=O)NCc2ccc(Cl)cc2)c2ccccc21`: 124% (inactive); for `CCOc1ccc(CNC(=O)CCn2nc(C)c3c(C)n(-c4ccccc4)nc3c2=O)cc1`: 129% (inactive). The same measure for `CCC1CCCCN1C(=O)COc1ccc(F)cc1` (stereo not drawn): 113% (inactive); for `COCCNC(=O)C(=O)Nc1c2c(nn1-c1ccccc1)CS(=O)(=O)C2`: 76% (inactive). The figure for `CC(C)(C)n1cnc2cc(NCc3ccccc3Cl)ccc21` is 8% (active).

`CCOC(=O)c1c(NC(=O)c2ccc(OC)c(OC)c2)sc2c1CCCCC2`: the survival was 69% (inactive). The figure for `COc1ccc(-c2onc(C)c2C)cc1S(=O)(=O)N1CCc2ccccc21` is 1% (active).

Consider `Cc1ccc(NC2=NCC(=O)N2C2CCCC2)cc1C`, for which the survival was 104% (inactive). The same measure for `COc1ccc(C(C)=O)cc1CSc1nc(NCc2ccccc2)c2ccccc2n1`: 85% (inactive); for `CCCC(=O)NCCc1nc2ccccc2n1Cc1c(F)cccc1Cl`: 66% (inactive).

On to `CCCN1CCN(CC2=C(C(=O)OCC)C(c3ccc(OC(C)C)cc3)NC(=O)N2)CC1` (stereo not drawn), for which the survival was 72% (inactive). The same measure for `COc1cccc(-n2c(=O)c3cc(OC)c(OC)cc3n(CC(=O)Nc3ccc(F)cc3)c2=O)c1`: 73% (inactive). The same measure for `N#Cc1ccc(N2CCCCC2)cc1`: 119% (inactive); for `Cc1ccc(NC(=O)c2c(C)oc3ccc(O)c(CN4CCCCC4)c23)cc1`: 86% (inactive); for `CC(C)C(NS(=O)(=O)c1cccc2cccnc12)C(=O)Nc1ccc(OC(F)(F)F)cc1` (stereo not drawn): 100% (inactive).

Consider `CCc1ccc(NC(=O)N(Cc2c[nH]c3ccccc23)C2CCCCCC2)cc1`, for which the survival was 127% (inactive).

`CC1=C(C(=O)Nc2ccccc2)C(c2ccc(O)cc2)n2nc(-c3ccc(Cl)cc3)nc2N1` (stereo not drawn): the survival was 82% (inactive).

For `COc1ccc(N2CCN(CCCNC(=O)Cn3c(-c4cccs4)cc4ccccc43)CC2)cc1`, the survival was 86% (inactive).

On to `COc1ccc(CNc2nc3c(-c4ccccc4)nnn3c3ccccc23)cc1`, for which the survival was 90% (inactive). The same measure for `Cc1ccc(C)n1-c1c(C(=O)NCC(C)c2ccccc2)sc2ncccc12` (stereo not drawn): 73% (inactive); for `COc1nc(-c2ccccc2)ccc1-c1noc(C(C)C)n1`: 88% (inactive). As for `O=C(Nc1ccccc1)c1cccc(N2CCCC2=O)c1`, the survival was 110% (inactive). Regarding `CC(C)C(=O)Nc1ccc2nc(SCCOc3ccccc3)sc2c1`, the survival was 93% (inactive). The same measure for `COc1ccccc1CCNC(=O)c1cc2c(=O)n3cccc(C)c3nc2n1C`: 85% (inactive); for `CCOC(=O)c1ccc(CN(Cc2ccc(Br)cc2)S(=O)(=O)c2cccc(C(F)(F)F)c2)cc1`: 72% (inactive); for `CCOc1ccc(C(=O)CSc2nnc3cc(C)c4ccccc4n23)cc1`: 85% (inactive). For the compound `CCn1c(COc2ccc(Cl)cc2Cl)nc2ccccc21`, the survival was 78% (inactive).

As for `COC(=O)c1ccc(NS(=O)(=O)c2ccc3[nH]c4c(c3c2)CCCCC4)cc1`, the survival was 119% (inactive).

In the case of `COc1ccc(CNC(=O)C(CC(C)C)N2Cc3ccccc3C2=O)cc1` (stereo not drawn), the survival was 134% (inactive). The figure for `CC(C)OCCCNC(=O)C(=O)Nc1c2c(nn1-c1ccccc1)CS(=O)(=O)C2` is -6% (active); for `CCCc1nn2c(=O)cc(COC(=O)c3cccc(NC(=O)c4ccc(OCC)cc4)c3)nc2s1` it is -2% (active); for `CCOc1ccc(CNC(=O)C2CCN(S(=O)(=O)N3CCC(C)CC3)CC2)cc1OC` it is 84% (inactive). As for `Cc1ccc(NC(=O)c2c(C)nn(-c3ccccc3)c2-n2cccc2)c(Cl)c1`, the survival was 78% (inactive). Turning to `CC(C)(C)OC(=O)N1CCC(c2c(C(=O)N3CCN(c4ccccn4)CC3)cnn2-c2ccccc2Cl)CC1`, the survival was 53% (inactive). The figure for `COc1ccc(OC)c(-c2cc(C(=O)NCc3ccc(Cl)cc3)no2)c1` is 85% (inactive). For `Cc1ccc(Nc2ccc(N3CCN(C(=O)c4ccc([N+](=O)[O-])cc4Cl)CC3)nn2)cc1`, the survival was 129% (inactive). The figure for `Cc1ccc(-c2ccc(=O)n(CC(=O)NCCc3ccccc3)n2)cc1` is 65% (inactive); for `CCCCC(=O)OC1=C(C(=O)c2ccccc2)N(CCC)S(=O)(=O)c2ccccc21` it is 43% (inactive). Consider `Cc1ccc(C)c(S(=O)(=O)n2nnc3ccccc32)c1`, for which the survival is 104% (inactive).

On to `Cc1ccccc1NC(=O)c1c(NC(=O)C(F)(F)F)sc2c1CCCCC2`, for which the survival was 1% (active). The same measure for `CCCCNC(=O)C(CC)Sc1nc2ccccc2c(=O)n1CCc1ccc(OC)c(OC)c1` (stereo not drawn): 127% (inactive); for `CC(Sc1nc(=O)cc(N)n1CCc1ccccc1)C(=O)Nc1ccccc1C#N` (stereo not drawn): 75% (inactive). The figure for `COc1ccc(OC)c(NC(=O)N2CCC(CN3CCCCC3)CC2)c1` is 70% (inactive); for `CCOc1ccc(S(=O)(=O)Nc2cccc(-c3ccc(OCC)nn3)c2)cc1` it is 71% (inactive). The same measure for `Cc1ccc(NC(=O)CN2C(=O)C3(SCC(=O)N3c3ccc(F)c(F)c3)c3ccccc32)c(C)c1` (stereo not drawn): 69% (inactive); for `Nc1nonc1-c1nc2ccccc2n1Cc1cccc(Cl)c1`: 87% (inactive). In the case of `COc1ccc(-c2n[nH]c3c2C(c2ccc(Cl)cc2Cl)NC3=O)cc1` (stereo not drawn), the survival is 0% (active). The figure for `Cc1ccc(NC(=O)CN2C(=O)c3ccccc3Sc3ccc(C(=O)N4CCOCC4)cc32)c(Cl)c1` is -6% (active). Take `Cc1ccc2oc(=O)n(Cc3ccccc3Cl)c2c1`: the survival was -2% (active).

Turning to `CC(=O)c1ccc(N2CCN(C(=O)CCCn3c(=O)[nH]c4ccsc4c3=O)CC2)cc1`, the survival was 66% (inactive). With `Cc1ccc(C(=O)NCC(c2ccco2)S(=O)(=O)c2ccc(Cl)cc2)cc1C` (stereo not drawn), the survival is 14% (active). The same measure for `CC(=O)Nc1c(C)nn(-c2ccccc2)c1N1CCC(C(=O)Nc2ccc(C)cc2Cl)CC1`: 71% (inactive); for `COC(=O)c1cnc(N2CCN(c3ccccc3F)CC2)c2ccccc12`: 93% (inactive); for `CCCCCNC(=O)c1ccc2c(c1)nc(C)n2-c1cccc(C)c1`: -2% (active).

For `CCOc1ccccc1NC(=O)c1cnn2c(C(F)F)cc(-c3ccccc3)nc12`, the survival was 52% (inactive). The figure for `COC(=O)c1scc(-c2ccc(C)cc2)c1S(=O)(=O)N1CCN(c2ccc(OC)cc2)CC1` is 75% (inactive); for `Cc1ccc(NC(=O)Cn2c(=O)ccc3cc(S(=O)(=O)N4CCCC4)ccc32)cc1N(C)C` it is 0% (active). The figure for `COc1ccc(CNc2nc(-c3ccc(OC)cc3)cc(C(F)(F)F)n2)cc1` is -5% (active). Turning to `COCCNC(=O)CSc1nc(-c2ccc(C)cc2)nc2c1c(=O)n(C)c(=O)n2C`, the survival was 77% (inactive). The same measure for `Cc1ccc(-n2c(SCC(=O)Nc3cccc(Cl)c3)nc3n[nH]c(C)c3c2=N)cc1`: 85% (inactive); for `Cc1cc(C)cc(-n2c(SCC(=O)N3CCC(C)CC3)nc3c([nH]c4ccccc43)c2=O)c1`: -1% (active); for `Cc1c(C(C)(C)C)sc(=N)n1C`: 86% (inactive). As for `Cc1ccc(CNS(=O)(=O)c2cc3c(cc2Cl)NC(=O)CO3)o1`, the survival was 124% (inactive). The same measure for `Cc1ccccc1CN1CCN(CC(=O)NCc2ccccc2Cl)C1=O`: 77% (inactive); for `COc1ccccc1OCCCn1c(C2CC(=O)N(c3ccc(F)cc3)C2)nc2ccccc21` (stereo not drawn): 101% (inactive). The same measure for `COc1ccc(NC(=O)CSc2nc3ccccc3nc2N2CCC(C)CC2)cc1`: 45% (inactive); for `CCOc1ccc(NC(=O)NCc2cccn2Cc2ccccc2)cc1`: 64% (inactive).

`Cc1nn(-c2ccccc2)c2sc(C(=O)Nc3cccc(Br)c3)cc12`: the survival is 36% (inactive). As for `Cc1ccc2c(c1)-c1c(cnc3cc(-c4ccc(Cl)cc4)nn13)CO2`, the survival is 61% (inactive). The same measure for `CC1CCN(c2oc(-c3cccs3)nc2S(=O)(=O)c2ccccc2)CC1`: 24% (inactive); for `CCn1c(=NC(=O)c2ccc(S(=O)(=O)N3CCCCC3)cc2)sc2cccc(OC)c21`: 68% (inactive); for `COc1ccc(C(CNC(=O)c2oc3cc(C)c(C)cc3c2C)N2CCCCC2)cc1` (stereo not drawn): 102% (inactive). The same measure for `CCOC(=O)c1ccc2c(c1)[C@@H]1C=CC[C@@H]1[C@H](c1cccc(OC)c1OC)N2`: 0% (active); for `COc1ccc(Cl)cc1NC(=O)NCCn1c(=O)oc2ccc(C)cc21`: 62% (inactive); for `COc1cc2ccccc2cc1C(=O)Nc1cccc(-c2nc3cc(C)ccc3o2)c1C`: 75% (inactive). The same measure for `COc1cc(-c2nc(Cn3nnc(C(=O)Nc4cc(C)cc(C)c4)c3C)c(C)o2)cc(OC)c1OC`: 70% (inactive); for `O=C(NCc1ccc(F)cc1)c1ccc2oc(=O)n(Cc3ccccc3)c2c1`: -4% (active). As for `CCCCNC(=O)c1cnc2c(-c3ccc(OCC)c(OCC)c3)c(C)nn2c1-c1ccccc1`, the survival was 80% (inactive). The figure for `Cc1ccc(C(=O)NCC(c2ccco2)S(=O)(=O)c2ccccc2)cc1C` (stereo not drawn) is 72% (inactive); for `CN1C(=O)C(CC(=O)NCC2CCCCC2)SC1=Nc1ccccc1` (stereo not drawn) it is 99% (inactive); for `Cc1cccc(C(=O)NCC(c2ccc3c(c2)OCO3)N2CCN(c3ccccc3F)CC2)c1` (stereo not drawn) it is 70% (inactive).
